Assay outcomes (PubChem)
SMN2 splice enh = SMN2 splice variant enhancement. HEK293 SMN2-luciferase splicing reporter, luminescence, 30-36 h. Potency, µM (titrated, usually from 46.1 µM), for inactives: top-dose activity change, positive = activation, actives largely listed as activators. actives 2.8% (n = 210,000). AID 1458; also: % of control where 0% means no effect; nearly all actives have a fitted effect of over 55% in size
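HEK293 cells carry an SMN2 minigene-luciferase reporter in which exon 7 inclusion puts luciferase in frame. Cells were seeded at 2000 cells/well, attached for 10-12 hours, then exposed to compounds for 30-36 hours at 37C before ONE-Glo luminescence.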
Rab9 promoter act = activators of Rab9 promoter; actives 2.8% (n = 320,000); Potency, µM (series often up to 9.22 µM), inactives show at the top dose activation, negative = inhibition, usual class: activators; Huh7 Rab9 promoter-luciferase reporter, luminescence, 24 h; AID 485297; also: % of control where 0% means no effect; nearly all actives have a fitted effect of over 60% in size
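Luciferase signal after 10 min detection reagent at ambient indicates Rab9 promoter upregulation; stably transfected Huh7 cells were treated 24 h with compound in DMSO at 37 °C, 5% CO2.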
FLuc modulator = firefly luciferase modulation, counter-screen for miR-21 project. Potency, µM (doses to about 57.5 µM), inactives show top-dose activity change, negative = inhibition, hits mostly inhibitors. actives 6.9% (n = 360,000). purified FLuc, Km substrates, luminescence inhibition;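 also: plate controls were vehicle for no effect and reference inhibitor for full effect; nearly all actives have a fitted effect of over 55% in size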
Target sequence (P08659 whole entry, looked up): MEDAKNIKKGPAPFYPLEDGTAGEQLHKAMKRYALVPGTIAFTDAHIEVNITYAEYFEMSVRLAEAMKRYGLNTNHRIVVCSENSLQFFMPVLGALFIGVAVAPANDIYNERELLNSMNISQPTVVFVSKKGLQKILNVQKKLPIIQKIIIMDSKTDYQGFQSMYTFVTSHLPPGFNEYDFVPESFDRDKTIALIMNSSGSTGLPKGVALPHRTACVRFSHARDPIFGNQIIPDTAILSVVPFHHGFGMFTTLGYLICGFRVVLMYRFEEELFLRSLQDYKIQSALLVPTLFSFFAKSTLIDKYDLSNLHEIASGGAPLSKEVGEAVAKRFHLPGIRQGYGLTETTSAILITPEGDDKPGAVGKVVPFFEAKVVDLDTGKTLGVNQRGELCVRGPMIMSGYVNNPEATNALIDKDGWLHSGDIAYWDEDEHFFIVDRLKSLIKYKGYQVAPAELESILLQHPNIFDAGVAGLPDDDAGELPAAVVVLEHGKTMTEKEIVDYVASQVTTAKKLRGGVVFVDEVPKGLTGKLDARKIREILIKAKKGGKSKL
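Purified P. pyralis luciferase, 10 nM final, with Km-level 10 uM D-luciferin and 10 uM ATP in 50 mM Tris acetate pH 7.5, 10 mM Mg acetate, 0.01% Tween-20, 0.05% BSA; 6-point qHTS titration about 60 µM downward; luminescence read.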
KinaseGlo FLuc = counter-screen: inhibitors of Kinase-Glo firefly luciferase | Q27757 | Potency, µM (top dose mostly 38.3 µM), without a hit: top-dose activity change, negative = inhibition, usual class: inhibitors | actives 0.28% (n = 200,000) | Kinase-Glo luciferase, ATP luminescence, 8 min; also: % is scaled to controls: 0 for no effect and ±100 for the full control effect; nearly all actives have a fitted effect of over 60% in size
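Kinase-Glo luciferase light output from ATP and luciferin was measured with 10 uM ATP, within the enzyme's linear range. Buffer: 50 mM imidazole pH 7.2, 50 mM KCl, 7 mM MgCl2, 0.01% Tween 20, 0.05% BSA; luminescence read after 8 min at ambient temperature.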
NPC1 prom act = activators of NPC1 promoter; Huh7 NPC1 promoter luciferase reporter, 24 h; Potency, µM (titrated, usually from 9.22 µM), without a hit: top-dose activation, most hits filed as activators; actives 2.4% (n = 320,000); AID 485313; also: % of control where 0% means no effect; nearly all actives have a fitted effect of over 60% in size
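Readout is luciferase luminescence, reflecting NPC1 promoter activation in stably transfected Huh7 cells after 24 h compound exposure at 37 °C in reduced-serum medium with 10% FBS.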
The depositor's hits bear a star; ? = inconclusive; / = no result given; ! = a repeat was not active; [ ] = remark or other dose. Only some compounds are listed: those with a hit (about 7.3% of all), similar ones and a draw of the others. Calls follow the shape of the dose curve; as a rule, active = well fitted curve in the direction sought with a large enough effect; inconclusive = small, poorly fitted or top-dose-only effect, or another doubt; inactive = no such curve, though single readings can be large; an effect the other way counts as inactive or inconclusive. Potency is read from the fitted curve at half-maximal effect.

SMILES	SMN2 splice enh	Rab9 promoter act	FLuc modulator	KinaseGlo FLuc	NPC1 prom act
COC(=O)c1cccc(NC(=S)NCc2ccc(F)cc2)c1	7.1µM*	-6%	4%	-2%	10%
Cc1ccccc1NC(=O)Cn1cnc2c(oc3nc4c(cc32)CCCC4)c1=O	/	10%	-14%	/	1%
COc1ccc(CNC(=O)CN2N=C(c3ccccc3)CCC2=O)c(OC)c1	/	/	2%	/	/
O=C(CNc1ccc(F)cc1)c1ccccc1	19%	0%	15µM*	-27%	3%
COc1ccc(/C=C2\SC(=S)N(CCCC(=O)N3CCCCC3CCO)C2=O)cc1 (stereo not drawn)	/	-12%	17µM*	/	-17%
O=c1c2c(-c3ccccc3)csc2nc2n1CCC2	8%	-3%	3%	-1%	-4%
CCOC(=O)c1c(NC(=O)c2c(-c3ccccc3)noc2C)sc(C)c1-c1ccccc1	0.71µM*	21%	-1%	-5%	-11%
CCSc1ncc(/C=N/Nc2ccc(F)cc2)n1C	11µM*	?	11µM*	-1%	?
CCOc1cc2sc(N3CCC(C(=O)Nc4ccc(C)cc4C)CC3)nc2cc1Br	?	/	15µM*	/	/
CCOc1ccccc1CNc1nc2ccccc2n1C	/	-3%	1%	/	0%
Oc1ccc(N=Nc2ccc(Br)cc2)c(O)c1	/	?	4.8µM*	/	?
Cc1occc1C(=O)N/N=C/c1ccc(N(C)C)cc1	/	0.11µM*	1.2µM*	/	0.32µM*
C/C(=N\NC(=O)c1cccc(C)c1)c1ccc(N2CCOCC2)cc1	-9%	-6%	-10%	-3%	10%
Oc1ccc(-c2nc(-c3ccccc3)c(-c3ccc(Br)cc3)[nH]2)cc1	4%	/	-15%	/	/
COC(=O)c1ccc(C2C=C(c3ccc(Cl)cc3)Nc3nc4ccccc4n32)cc1 (stereo not drawn)	/	/	6.7µM*	/	/
CC(=O)c1cccc(NC(=O)CCS(=O)(=O)c2cc(Br)cc3c2N(C(=O)C2CC2)CC3)c1	-11%	/	1%	/	/
CSc1nn(Cc2ccc(F)cc2)c(N(C(C)=O)C(C)=O)c1S(=O)(=O)c1ccccc1	-6%	/	-7%	/	/
CC(C)(C)c1ccccc1NC(=O)C1=COCCO1	/	2%	2%	/	-1%
Cc1cc(C(=O)CSc2nnc(N)s2)c(C)n1Cc1ccco1	?	0.45µM*	3µM*	-1%	0.45µM*
CCCCNC(=O)c1cc(-c2ccc(F)cc2)on1	25µM*	4µM*	9.5µM*	2%	3.5µM*
Cn1cccc1/C=C1\Cc2ccccc2C1=O	?	?	6.7µM*	11µM*	-26%
COc1ccc(CCC(=O)NCc2nc3cccnc3n2Cc2ccc(F)cc2)cc1	/	/	-5%	/	/
COc1ccc(N2CCN(C(=O)c3cc(-c4cc(OC)ccc4OC)nc4ccccc34)CC2)cc1	/	-2%	1%	/	-4%
CS(=O)(=O)N1CCC[C@@]2(CCN(c3ccccn3)C2)C1	-10%	/	/	0%	/
O=C(N/N=C/c1c[nH]c2ccccc12)c1ccccc1Cl	/	-2%[1.84 µM]	?	/	5%
SMILES	SMN2 splice enh	Rab9 promoter act	FLuc modulator	KinaseGlo FLuc	NPC1 prom act
COc1cccc(C(=O)Nc2nc(-c3nnn(-c4cccc(Cl)c4C)c3C)ns2)c1	/	/	12µM*	/	/
CCc1ccc(/C=N/NC(=O)c2ccccn2)cc1	/	0.13µM*	0.48µM*	/	0.45µM*
COc1ccccc1C(=O)C1CCCN(C(=O)c2ccccc2Cl)C1 (stereo not drawn)	/	-2%	0%	/	2%
CCc1ccc2nc(N3CCN(C(=O)c4ccco4)CC3)sc2c1	/	/	11µM*	/	/
c1ccc2sc(SCSc3nc4ccccc4s3)nc2c1	-1%[9.22 µM]	6%	?	-8%[7.66 µM]	12%
CNC(=O)c1ccc(NC(=O)c2nsc3ccccc23)cc1	2µM*	/	1.5µM*	/	/
CCOC(=O)c1c(N)sc(C(N)=O)c1C	12%	1%	-14%	0%	10%
COc1ccc(-c2csc(NC(=O)c3cc(C)oc3C)n2)cc1OC	/	8%	19µM*	/	-3%
Cc1nc2c(c(C)c1CCC(=O)NCc1ccccc1)c(=O)n(C)c(=O)n2C	?	/	2%	/	/
O=C(O)CCC(=O)Nc1ccc(C(=O)OC2CCCCC2)cc1	-15%	-7%	13µM*	2%	-4%
O=C(CSc1nc(-c2ccccc2)ns1)NCC1CCCO1 (stereo not drawn)	/	28%	?	/	?
COc1cc(/C=C(/C#N)c2nc3ccccc3c(=O)[nH]2)ccc1O	5%	6%	8.5µM*	-2%	11%
